Experimental data published in PubChem BioAssay (NCATS).
Inconclusive results are not listed. Unmarked numbers belong to inactive results. Calls come from the whole dose curve; as a rule, active = well fitted curve in the direction sought with a large enough effect; inconclusive = small, poorly fitted or top-dose-only effect, or another doubt; inactive = no such curve, though single readings can be large or run the other way.

Assay: qHTS Assay for Identifying Gametocytocidal Compounds (AID 743244);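 note: actives lower the fluorescent signal which means gametocytes are killed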
Conditions: P. falciparum 3D7 stage III-V gametocytes, alamarBlue, 72 h; max response: stronger effect = lower value
Procedure, shortened: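 Using 20,000 stage III–V 3D7 gametocytes per well, compounds were incubated 72 h under 37 °C/5% CO2. Viability was then assessed by 24 h alamarBlue reduction, measured fluorometrically at 525/598 nm.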
% is set by controls: 0 for no effect and ±100 for the full control effect.

First: CC(C)NC[C@@H](O)COc1ccc(CC(N)=O)cc1
Second: CC(CN(C)C)C(C)(O)Cc1ccc(Cl)cc1 (stereo not given)
The max response of the first is higher: 23.6% for the first, -5.22% for the second.

Going from `CN1CCCN=C1COC(=O)C(O)(c1ccccc1)C1CCCCC1` (stereo not given) to `Cc1ccsc1C(=CCCN1CCC[C@@H](C(=O)O)C1)c1sccc1C`, the max response rises from -2.61% to -0.959%.

First: CN1C(C)(C)CCCC1(C)C
Second: CC(C)=CCC[C@@](C)(O)[C@H]1CC=C(C)CC1
The max response of the first is lower: -1.65% for the first, 10.2% for the second.

First: O=C(CCBr)N1CCN(C(=O)CCBr)CC1
Second: NC(=O)CCCCC1CCSS1 (stereo not given)
The max response of the first is lower: -1.41% for the first, 0.706% for the second.

Going from `CN(C/C=C/C#CC(C)(C)C)Cc1cccc2ccccc12` to `Cc1c(I)c(=O)n(-c2ccccc2)n1C`, the max response rises from -1.43% to 4.77%.

Going from `Cc1ccc2c(c1)c1c3n2CCNC3CCC1` (stereo not given) to `CC1CCc2cc(F)cc3c(=O)c(C(=O)O)cn1c23` (stereo not given), the max response falls from 5.73% to -10.9%.

Going from `CCc1nnc(NS(=O)(=O)c2ccc(N)cc2)s1` to `NNc1nnc(NN)c2ccccc12`, the max response rises from -5.5% to 5.69%.

Going from `CC(CSC(=O)c1ccccc1)C(=O)N1C[C@@H](Sc2ccccc2)C[C@H]1C(=O)O` (stereo not given in full) to `O=C(O)c1ccc[n+]([O-])c1`, the max response falls from 2.09% to -6.63%.

First: CCCCCCCCCCCCCCCCN
Second: CC(=O)N[C@H]1[C@H]([C@H](O)[C@H](O)CO)OC(C(=O)O)=C[C@@H]1N=C(N)N
The max response of the first is higher: 6.4% for the first, 5.37% for the second.

Going from `C[C@H]1COc2c(C3(N)CC3)c(F)cc3c(=O)c(C(=O)O)cn1c23` to `Nc1ncnc2c1ncn2[C@@H]1O[C@H](COP(=O)(O)O)[C@@H](O)[C@H]1O`, the max response falls from -1.28% to -1.97%.
